Results filed as inconclusive are left out. Unmarked numbers belong to inactive results. Active and inactive are the calls of the source. The call rests on the fitted dose curve; in most records, active means well fitted cell-killing curve with a large enough effect; inconclusive means small, poorly fitted or top-dose-only effect, or effect the other way; inactive means no such curve, though single readings can be large or run the other way.
Assay: Quantitative High-Throughput drug screen in 47 multiple myeloma cell lines against the NCATS MIPE library collection: Karpas620_DSMZ cell viability assay (AID 1918959); further: nearly all actives have a fitted effect of over 30% in size
Settings: Karpas620 myeloma viability, CellTiter-Glo ATP luminescence, 48 h; series mostly up to 45.8 µM; viability (% of DMSO): at the top concentration
From the text: PI: Beverly A. Mock Ph.D.
Laboratory of Cancer Biology and Genetics,
Center for Cancer Research, National Cancer Institute,
National Institute of Health, Bethesda, Maryland
Drug resistance and disease progression are common in multiple myeloma (MM) patients, underscoring the need for new therapeutic combinations. […] We hypothesized that effective combinations would reduce MYC expression and enhance p16 activity. […] These preclinical data identify potentially useful drug combinations for evaluation in drug-resistant MM and reveal potential mechanisms of combined drug sensitivity.
Described herein is the primary MIPE qHTS used to cherrypick compounds. Validated compounds were then further tested for potential synergistic activiy.
[1] Peat TJ, Gaikwad SM, Dubois W, Gyabaah-Kessie N, Zhang S, Gorjifard S, Phyo Z, Andres M, Hughitt VK, Simpson RM, Miller MA, Girvin AT, Taylor A, Williams D, D'Antonio N, Zhang Y, Rajagopalan A, Flietner E, Wilson K, Zhang X, Shinn P, Klumpp-Thomas C, McKnight C, Itkin Z, Chen L, Kazandijian D, Zhang J, Michalowski AM, Simmons JK, Keats J, Thomas CJ, Mock BA. Drug combinations identified by high-throughput screening promote cell cycle transition and upregulate Smad pathways in myeloma. Cancer Lett. 2023 Aug 1;568:216284. doi: 10.1016/j.canlet.2023.216284. Epub 2023 Jun 24. PMID: 37356470; PMCID: PMC10408729.
SEQUENCE No. (e.g., 1, 2, 3, etc.); […] (e.g., Cells, Incubation, Reagent, etc.); VALUE and DESCRIPTION.
1; Cells; 5 uL; white, solid bottom 1536-well Greiner assay plate.
2; Compounds; 23 nL; Kalypsis pin tool (Wako USA) equipped with a 1536-well pin head to transfer to the assay plates.
3; Incubation; 48 hours; 37C incubation.
4; Reagent;5uL; CellTiter Glo (Promega).
5; Detector; 425V; Luminescence; Viewlux PerkinElmer.
NOTES (numbers refer to Sequence numbers above)
1. The cell-based screening methods employed in this study were like those previously published. Briefly, the corresponding myeloma cell lines were screened in 1,536-well plates with 500 cells, 5-uL per well for inhibition of cell viability (assessed by measuring ATP levels with CellTiterGlo).
2. NCATS MIPE 4.0 library of approved and investigational drugs were added using the Kalypsis pin tool. Wells treated with DMSO only for 100% viability and media only wells for 0% viability were used as controls.
3. The assay plates were covered and incubated for 48 hours in a 37C, 5% CO2 incubator with controlled humidity.
4. After 48 hours, CellTilter-GloTM luminescent substrate mix (Promega) reagent was added to the assay plate and plates we incubated for 5 min at room temperature.
5. Signal was measured as median relative luminescence units on a ViewLux (PerkinElmer) multiplate reader.
[1] Heske CM, Davis MI, Baumgart JT, Wilson K, Gormally MV, Chen L, Zhang X, Ceribelli M, Duveau DY, Guha R, Ferrer M, Arnaldez FI, Ji J, Tran HL, Zhang Y, Mendoza A, Helman LJ, Thomas CJ. Matrix Screen Identifies Synergistic Combination of PARP Inhibitors and Nicotinamide Phosphoribosyltransferase (NAMPT) Inhibitors in Ewing Sarcoma. Clin Cancer Res. 2017 Dec 1;23(23):7301-7311. doi: 10.1158/1078-0432.CCR-17-1121. Epub 2017 Sep 12. PMID: 28899971; PMCID: PMC6636827.
Potency means the concentration at half of the fitted maximal effect.

SMILES | Potency | viability (% of DMSO) [%]
O=c1cc(-c2cccc3c2Sc2ccccc2S3)oc(N2CCOCC2)c1 | 18.7 µM (active) | 
NC(=O)[C@@H](CCC(F)(F)F)N(Cc1ccc(-c2ncon2)cc1F)S(=O)(=O)c1ccc(Cl)cc1 |  | 93.5
CC(C)(Cc1ccc2ccccc2c1)NC[C@@H](O)COc1cccc(Cl)c1C#N |  | 128
CN1CCN(CCOc2cc(OC3CCOCC3)c3c(Nc4c(Cl)ccc5c4OCO5)ncnc3c2)CC1 | 18.7 µM (active) | 
O=C(Nc1cc(Cl)cc2c1[nH]c1cnccc12)c1cccnc1 |  | 111
CC(=O)N(C)C1(c2ccccc2)CCN(CCC[C@]2(c3ccc(Cl)c(Cl)c3)CCCN(C(=O)c3ccccc3)C2)CC1 | 16.6 µM (active) | 
CC(=O)O[C@]1(C(C)=O)CC[C@@H]2[C@@H]3C[C@H](C)C4=CC(=O)CC[C@]4(C)[C@H]3CC[C@@]21C |  | 99.9
NS(=O)(=O)c1ccc(NC2=CC(=O)c3ccccc3C2=O)cc1 | 1.66 µM (active) | 
CC=CC(=O)N(CC)c1ccccc1C |  | 95.5
O=C(Nc1ccccc1-c1cn2c(CN3CCNCC3)csc2n1)c1cnc2ccccc2n1 |  | 94.3
CC1(C)Cc2c(sc(NC(=S)NC(=O)c3ccccc3)c2C(=O)O)CO1 | 5.9 µM (active) | 
C[C@]12CC[C@@H]3c4ccc(O)cc4C[C@@H](CCCCCCCCCS(=O)CCCC(F)(F)C(F)(F)F)[C@H]3[C@H]1CC[C@H]2O (stereo not given in full) |  | 90.9
c1cc(-c2sc(-c3ccncc3)c(-c3ccncc3)c2-c2ccncc2)ccn1 |  | 96.3
Cc1cc(OCCCc2c(C(=O)O)n(Cc3cccnc3)c3c(-c4c(COc5ccc(N6CCN([S+](C)(=O)[O-])CC6)cc5)nn(C)c4C)cccc23)cc(C)c1Cl |  | 101
O=c1c(O)c(-c2ccc(O)cc2)oc2cc(O)cc(O)c12 | 18.7 µM (active) | 
c1ccc2c(Cc3c[nH]c4ccccc34)c[nH]c2c1 | 9.35 µM (active) | 
COc1cccc2c1CCCC2CCCN1CCN(C2CCCCC2)CC1 (stereo not given) | 18.7 µM (active) | 
N#C[C@H]1C[C@H]2C[C@@H]2N1C(=O)[C@@H](N)C12CC3CC(CC(O)(C3)C1)C2 |  | 113
O=C(NC1CCOCC1)c1ccc(-c2cc(-c3cn[nH]c3-c3ccccn3)ccn2)cc1 |  | 114
CN1[C@@H]2CCC[C@@H]1CC(NC(=O)c1nn(C)c3ccccc13)C2 (stereo not given in full) |  | 103

SMILES | Potency | viability (% of DMSO) [%]
O=c1cc(N2CCOCC2)oc2c(-c3cccc4c3sc3ccccc34)cccc12 | 16.6 µM (active) | 
CNC(=O)c1ccccc1Sc1ccc2c(C=Cc3ccccn3)n[nH]c2c1 | 0.264 µM (active) | 
C[C@H](NC(=O)c1sccc1OCc1ccc(Cl)cc1)c1ccccc1 |  | 117
O=C1C[C@@H](c2ccc(O)cc2)Oc2cc(O)cc(O)c21 |  | 114
Cn1cc(C=C2C(=O)Nc3cccnc32)c2ccccc21 |  | 76.2
COC(=O)N[C@H](C(=O)N1CCC[C@@H]1c1ncc(-c2ccc(-c3ccc(-c4cnc([C@@H]5CCCN5C(=O)[C@@H](NC(=O)OC)C(C)C)[nH]4)cc3)cc2)[nH]1)C(C)C | 16.6 µM (active) | 
NC[C@@H]1O[C@@H](O[C@H]2[C@@H](O)[C@H](O[C@@H]3[C@@H](O)[C@@H](N)C[C@H](N)[C@H]3O[C@H]3O[C@H](CN)[C@@H](O)[C@@H](O)[C@H]3N)O[C@H]2CO)[C@H](N)[C@@H](O)[C@@H]1O |  | 126
CCn1cc(C(=O)O)c(=O)c2ccc(C)nc21 |  | 102
CC(C)=CC[C@@H](O)C1=CC(=O)c2c(O)ccc(O)c2C1=O | 9.35 µM (active) | 
O=C(Nc1c(Cl)cncc1Cl)c1ccc(OC(F)F)c(OCC2CC2)c1 |  | 107
CC(=O)Oc1cc2c(s1)CCN(C(C(=O)C1CC1)c1ccccc1F)C2 (stereo not given) | 1.18 µM (active) | 
OC[C@H]1O[C@@H](Oc2cc(O)cc(C=Cc3ccc(O)cc3)c2)[C@H](O)[C@@H](O)[C@H]1O |  | 86.1
O=C(OCC#CCSc1nnc(-c2cccc3ccccc23)o1)c1cc2ccccc2s1 |  | 94.4
CC1(C)CCC2=C(O1)c1ccccc1C(=O)C2=O | 2.96 µM (active) | 
CC=CCC=CCCC(=O)[C@H]1O[C@@H]1C(N)=O | 16.6 µM (active) | 
COc1ccc(-c2coc3cc(O)ccc3c2=O)cc1 |  | 109
CN(C)CCC=C1c2ccccc2COc2ccc(CC(=O)O)cc21 |  | 107
COc1cc2ncnc(-n3nc(-c4ccccn4)nc3N)c2cc1OC | 0.418 µM (active) | 
NC(=O)c1cccc(-c2cc(Nc3ccc(OC(F)(F)F)cc3)ncn2)c1 | 26.4 µM (active) | 
O=C(NCc1ccncc1)C12C[C@H]3C[C@@H](C1)CC(c1ccc(Cl)cc1)(C3)C2 | 9.35 µM (active) | 
